Pf growth 48h: P. falciparum growth inhibition at 48 hours (one generation). P. falciparum luciferase growth in erythrocytes, 48 h. Potency, µM (top dose mostly 28.7 µM), for the others: at the highest dose activity change, negative = inhibition, hits mostly inhibitors. actives 5.9% (n = 310,000); also: % is scaled to controls: 0 for no effect and ±100 for the full control effect
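Here the parasites carry a stable luciferase gene and grow inside erythrocytes in Albumax-based RPMI medium with compound for one erythrocytic cycle. Activity is scored as loss of luminescent signal.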
SARS PLpro yeast: SARS-CoV PLP inhibition in yeast. S. cerevisiae expressing SARS-CoV PLpro, growth rescue. AID 485353. actives 0.19% (n = 330,000). Potency, µM (highest dose often 32.9 µM), for the others: top-dose activity, positive = growth rescue, hits mostly activators; calls by dose curve; also: 0% is about no effect; nearly all actives have a fitted effect of over 55% in size
Pf growth 96h: inhibits malaria parasite growth, 96 h. P. falciparum luciferase reporter growth, 96 h. Potency, µM (doses to about 28.7 µM), without a hit: at the highest dose activity change, negative = inhibition, usual class: inhibitors. actives 6.9% (n = 320,000); also: % is scaled to controls: 0 for no effect and ±100 for the full control effect
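Compounds incubated with erythrocytes infected by luciferase-expressing P. falciparum (2% hematocrit, 0.05% parasitemia final) for 96 hours, 37 C in 5% CO2. Growth inhibition scored as decreased luciferase luminescence.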
NS1 function inh: influenza NS1 inhibition; Potency, µM (series often up to 46.1 µM), inactives show at the top dose activity, positive = more growth; actives 0.4% (n = 270,000); calls by dose curve; also: actives are rising curves; nearly all actives have a fitted effect of over 50% in size
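S. cerevisiae expressing influenza A NS1, grown in glucose, washed, then diluted 1:100 into pH 6.0 -URA galactose medium with 23 nl compound. Growth recovery read as OD600; NS1-free strain serves as control.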
An asterisk follows results filed as active; ? = inconclusive; . = no result given; ! = a repeat was not active. Only some compounds are listed: those with a hit (about 10% of all), similar ones and a draw of the others. Unless noted, calls follow the shape of the dose curve; as a rule, active = well fitted inhibition curve with a large enough effect; inconclusive = small, poorly fitted or top-dose-only effect, or another doubt; inactive = no such curve, though single readings can be large or run the other way. Potency is read from the fitted curve at half-maximal effect.

SMILES	Pf growth 48h	SARS PLpro yeast	Pf growth 96h	NS1 function inh
Cc1ccc(-n2nc3c(=O)n(CC(=O)NCCc4ccco4)nc(C)c3c2C)cc1	25.1%	5.6%	8.28µM*	2.4%
Cn1c2ccccc2c(=O)c2c(=O)n(Cc3ccccc3)c(-c3ccc(F)cc3)nc21	?	0.2%	5.22µM*	3.7%
COc1ccccc1CN1CCN(Cc2nc(-c3ccccc3)no2)CC1	-0.3%	0.0%	-4.4%	7.0%
Cc1ccc(/C=N/NC(=O)c2cc3c(s2)CCCC3)o1	8.28µM*	-7.0%	?	.
COC(=O)[C@H]1[C@H]2C[C@H]3c4[nH]c5ccccc5c4CCN3C[C@H]2CC[C@@H]1O	-4.5%	-7.6%	1.51µM*!	-3.1%
CCC(=O)NCCC1CCc2ccc3c(c21)CCO3 (stereo not drawn)	-1.0%	.	-18.3%	.
FC(F)(F)c1cccc(Cc2noc(CN3CCCC(OCc4ccccn4)C3)n2)c1 (stereo not drawn)	-3.1%	0.1%	14.7µM*	-6.7%
Cc1ccc(C(c2nnnn2CS(=O)(=O)c2ccc(C)cc2)N2CCN(c3ncccn3)CC2)cc1 (stereo not drawn)	4.15µM*	14.3%	?	8.9%
Cc1ccc(NC(=O)C2CCN(c3ncnc4sc(C)c(C)c34)CC2)cc1S(=O)(=O)N(C)C	4.15µM*	-1.8%	4.65µM*	.
S=C(NC1CCCCC1)N1CCOCCOCCN(C(=S)NC2CCCCC2)CCOCC1	11.7µM*	11.2%	4.65µM*	4.6%
CC(C)(C)C(=O)Nc1ccc(C(=O)CN2C(=O)NC3(CCOc4ccccc43)C2=O)cc1 (stereo not drawn)	?	-1.5%	?	.
CCC1CCCCN1CCCNC(=O)c1ccc2c(c1)N(Cc1c(F)cccc1Cl)C(=O)CS2 (stereo not drawn)	13.1µM*	-4.4%	?	-7.2%
CCOC(=O)/C(C#N)=C\c1ccc(OCC(=O)Nc2ccc(C)cc2C)c(OC)c1	38.5%	2.0%	2.62µM*	3.9%
CN1c2ccc([N+](=O)[O-])cc2CC2(C(=O)NC(=O)NC2=O)C1c1ccccc1 (stereo not drawn)	?	16.7%	?	23.4%
C[C@H](CO)N1C[C@H](C)[C@@H](CN(C)Cc2ccc(C(=O)O)cc2)Oc2c(cccc2N(C)C)C1=O	.	1.3%	.	.
Cc1ccc(OCCCn2ccnc2)c(Br)c1	?	.	-17.5%	-6.6%
COc1cccc2sc(Nc3nc(-c4ccccn4)cs3)nc12	0.465µM*	-43.2%	?	-109.9%
CCOc1ccc(N(C)S(=O)(=O)c2c[nH]c(C(=O)OC)c2)cc1	9.7%	-3.0%	?	3.0%
Cc1ccccc1-n1nnnc1SCC(N)=O	21.3%	-4.1%	-2.9%	-1.9%
CN(CC(=O)Nc1ccc(F)cc1)C(=O)COC(=O)/C=C/c1ccccc1[N+](=O)[O-]	-7.7%	-0.2%	-7.1%	.
COc1ccc(N2CCN(CCNS(=O)(=O)c3ccc(C)cc3)CC2)cc1	34.5%	-1.3%	13.2%	-19.0%
O=C(Cc1ccc(Nc2nc3ccc(Br)cc3[nH]2)cc1)NCCc1cccs1	1.85µM*	-1.5%	3.29µM*	1.2%
CNC(C)C(=O)NC(C(=O)N1CCCC1C(=O)Nc1ccc2ncccc2c1)C(C)C (stereo not drawn)	41.4%	-4.7%	10.8%	.
CCc1nc(C(N)=O)c2[nH]c(=O)n(-c3ccccc3F)c2n1	4.8%	0.1%	34.7%	-5.7%
O=C(C1=C[C@@H](c2ccc(Br)cc2)C[C@@H](OCCCCO)O1)N1CCN(Cc2ccc3c(c2)OCO3)CC1	4.15µM*	-1.4%	4.15µM*	-14.9%
SMILES	Pf growth 48h	SARS PLpro yeast	Pf growth 96h	NS1 function inh
Cc1cc(C(=O)CSc2nnc(-c3ccncc3)n2-c2ccccc2)c(C)n1C	14.7µM*	-3.4%	16.5µM*	13.2%
Cc1ccc(-c2[nH]nc3c2C(c2ccccc2OC(=O)N2CCOCC2)C(C#N)=C(N)O3)cc1 (stereo not drawn)	?	-4.4%	10.4µM*	-132.1%
CN(C(=S)NC(=O)c1ccccc1Br)C1CCCCC1	-11.7%	3.3%	4.65µM*	-10.1%
Cc1ccccc1S(=O)(=O)Cc1ccc(C(=O)N(C)C2CCCCC2)o1	-0.5%	-4.7%	?	-12.8%
COc1cc([N+](=O)[O-])ccc1NC(=O)CC1SC(=Nc2ccc(F)cc2)N(CCC2=CCCCC2)C1=O (stereo not drawn)	?	13.2%	1.85µM*	?
CCCCCC[N+](C)(C)CC/C=C1/c2ccccc2Sc2ccc(Cl)cc21	?	-0.7%	2.08µM*	-1.0%
O=C(O)CC(Cc1ccc(Br)cc1)C(=O)O (stereo not drawn)	0.9%	2.5%	?	6.6%
COc1ccc(-c2n[nH]c(=S)n2-c2ccccc2C)cc1	-5.3%	-1.3%	-17.1%	-43.6%
O=C(Nc1ccc2c(c1)CCC2)C1CCN(c2c3c(nc4ncnn24)CCC3)CC1	11.7µM*	1.3%	-8.6%	?
O=C(CN1CCCc2ccccc21)Nc1cc(S(=O)(=O)N2CCCC2)ccc1Cl	13.1µM*	0.2%	8.28µM*	.
Cc1c(N2C(=O)CSC2c2ccc(F)cc2)c(=O)n(-c2ccccc2)n1C (stereo not drawn)	11.3%	1.2%	3.2%	4.2%
CC(CN1CCOCC1)OC(=O)c1ccccc1Br (stereo not drawn)	22.6%	3.0%	.	0.5%
CCOC(=O)c1c(C)c2c(n1C)CCC/C2=N\O	21.8%	1.0%	11.7µM*	-13.8%
Cc1cc([N+](=O)[O-])ccc1NC(=O)CCC(=O)N1CCCC1	-12.2%	5.0%	?	1.7%
COc1ccc(Br)cc1CNC(=O)CN1C(=O)C(c2ccccc2)Oc2cccnc21 (stereo not drawn)	?	-20.6%	7.2%	4.8%
O=C(C1=C[C@H](c2ccc(C(F)(F)F)cc2)C[C@H](OCCCCO)O1)N1CCN(Cc2ccc3c(c2)OCO3)CC1	5.86µM*	-1.0%	3.7µM*	-13.0%
Cc1cc(C)c(NC(=O)Cn2c(=O)c3cccn3c3ccccc32)c(C)c1	6.2%	1.3%	?	2.0%
O=c1cc(O)c2ccc(O)cc2o1	0.0%	1.5%	0.0%	7.7%
COCC(C)NS(=O)(=O)c1ccc(C(=O)NC(Cc2ccccc2)c2ccccc2)cc1 (stereo not drawn)	?	2.8%	?	11.7%
CC(NC(=O)Nc1ccc([N+](=O)[O-])cc1)C(c1cccs1)N1CCCC1 (stereo not drawn)	?	-21.8%	9.28µM*	-9.0%
O=C(C1=C[C@H](c2ccccc2)C[C@H](OCCCCO)O1)N1CCN(Cc2ccc3c(c2)OCO3)CC1	?	0.8%	?	-9.2%
COc1ccc(-c2[nH]nc3c2C(c2ccccc2OC(=O)N2CCOCC2)C(C#N)=C(N)O3)cc1 (stereo not drawn)	?	-0.1%	29.7%	-71.9%
OC(CNCCC1C=Nc2ccccc21)Cn1c2ccc(Cl)cc2c2cc(Cl)ccc21 (stereo not drawn)	2.62µM*	-40.8%	?	?
O=S(=O)(NC(=NC1CCCCC1)c1ccccc1)c1ccc(F)cc1	?	0.8%	9.28µM*	4.5%
CCc1ccccc1S(=O)(=O)Cc1ccc(C(=O)N2CCN(c3ccccn3)CC2)o1	.	2.5%	9.28µM*	-18.8%
N=C1c2ccccc2CN1c1ccc(N2CCOCC2)c(S(=O)(=O)Nc2ccc(Cl)cc2)c1	?	2.5%	9.28µM*	4.8%
Cc1ccc2c(c1)cc1c(=O)n(CC(=O)NCc3ccccn3)nc(C)n12	28.5%	2.2%	?	-5.8%
COc1ccccc1C(=O)c1c(C)c(CCC#N)n2ccccc12	0.6%	-4.9%	-10.0%	-0.7%
